# Screen size: about 310,000 compounds; about 14,000 (4.5%) showed an effect of 50% or more. The effect is printed as a negative number. The entries come from a sample that favours strong results as a whole.
# Target: human ether-à-go-go-related gene (hERG) potassium channel (human, UniProt Q12809)
# Assay: primary screen, population patch clamp on CHO cells stably expressing hERG; higher = less effect of the substance
# 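Further: peak tail current of the secondary pulse compared with the same well before compound.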
# Sequence of human ether-à-go-go-related gene (hERG) potassium channel (Q12809 whole entry, looked up): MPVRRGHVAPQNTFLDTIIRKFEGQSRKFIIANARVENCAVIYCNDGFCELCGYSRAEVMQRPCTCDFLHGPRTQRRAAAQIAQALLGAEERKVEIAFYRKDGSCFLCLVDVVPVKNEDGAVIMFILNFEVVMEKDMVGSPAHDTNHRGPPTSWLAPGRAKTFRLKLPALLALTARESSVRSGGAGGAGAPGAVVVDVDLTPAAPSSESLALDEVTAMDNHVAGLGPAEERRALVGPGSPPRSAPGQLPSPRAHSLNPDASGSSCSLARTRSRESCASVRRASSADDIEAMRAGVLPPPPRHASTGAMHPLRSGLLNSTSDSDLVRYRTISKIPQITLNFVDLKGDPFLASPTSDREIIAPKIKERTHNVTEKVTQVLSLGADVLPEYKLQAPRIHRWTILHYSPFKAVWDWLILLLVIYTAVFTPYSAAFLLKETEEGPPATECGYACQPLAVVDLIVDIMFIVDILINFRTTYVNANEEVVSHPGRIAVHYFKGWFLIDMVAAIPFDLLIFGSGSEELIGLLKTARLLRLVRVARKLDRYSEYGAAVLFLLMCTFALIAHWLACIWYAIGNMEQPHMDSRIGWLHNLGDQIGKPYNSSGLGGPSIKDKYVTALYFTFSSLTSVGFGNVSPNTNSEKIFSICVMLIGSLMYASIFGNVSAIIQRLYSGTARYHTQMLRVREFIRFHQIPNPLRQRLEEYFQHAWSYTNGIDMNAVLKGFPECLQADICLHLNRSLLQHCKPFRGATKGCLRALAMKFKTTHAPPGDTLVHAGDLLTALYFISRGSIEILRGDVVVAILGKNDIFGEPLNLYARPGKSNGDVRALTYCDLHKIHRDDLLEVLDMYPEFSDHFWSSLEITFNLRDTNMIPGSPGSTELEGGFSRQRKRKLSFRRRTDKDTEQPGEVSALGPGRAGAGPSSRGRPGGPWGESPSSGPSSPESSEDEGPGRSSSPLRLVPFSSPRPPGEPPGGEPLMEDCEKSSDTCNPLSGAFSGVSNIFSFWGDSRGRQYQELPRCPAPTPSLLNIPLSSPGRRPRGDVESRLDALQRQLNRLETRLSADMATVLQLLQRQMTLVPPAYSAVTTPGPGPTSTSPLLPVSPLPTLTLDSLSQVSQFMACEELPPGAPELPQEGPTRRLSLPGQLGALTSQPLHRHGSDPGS
row,Structure (SMILES),"hERG current change (%, negative = inhibition) at 10uM"
1,NC(=O)N/N=C/c1ccccc1OCC(=O)NCc1ccccc1,-3.76%
2,O=c1c(-c2ccccc2)[n+]([O-])c2ccccc2n1O,-9.6%
3,Cc1ccccc1NC(=O)COC(=O)Cc1ccsc1,12.7%
4,COc1ccc(-c2cc(-c3ccccc3)no2)cc1,9.77%
5,CCCNC(=O)C1(CC2CC(c3ccccc3)=NO2)CCN(C(=O)Cc2ccc(F)cc2)CC1 (stereo not drawn),-64.6%
6,Br.CCCn1c(=N)n(CC(=O)c2ccc(Cl)c(Cl)c2)c2ccccc21,-51.5%
7,Cc1ccc(C(=O)NCc2ccc3c(c2)OCO3)cc1S(=O)(=O)N1CCCCC1,-26.4%
8,C=CCNc1nc(N2CCCC2)nc2ccccc12,-78.3%
9,CC1CC(C)CN(C(=O)c2cc(-c3ccncc3)nc3ccccc23)C1 (stereo not drawn),-35.5%
10,CCCCC(=O)C1CCN(Cc2ccccc2)CC1,-34.5%
11,CC1CCN(C(=S)Nc2ccc(F)cc2)CC1,3.1%
12,CC(C)=C1SC(N2CCN(c3cccc(C(F)(F)F)c3)CC2)=NC1=O,-2.7%
13,Cc1cccc(C(=O)NCCN2CCCC2)c1.Cl,-0.337%
14,COC(=O)c1cc(Br)c(=O)n(-c2ccc(OC)cc2)c1,-0.31%
15,Cn1c(C(=O)NCCN2CCOCC2)cc2c(=O)n3ccccc3nc21,10%
16,Cc1ccc(-c2nc(CS(=O)CC(=O)NCCN(CC(C)C)CC(C)C)c(C)o2)cc1 (stereo not drawn),-19.4%
17,CN1CCc2nc(SCc3ccc(Cl)cc3)c(C#N)c(-c3cccs3)c2C1,-66.2%
18,COc1cccc(NC(=O)c2ccccc2N2C(=O)C3C4C=CC(C4)C3C2=O)c1 (stereo not drawn),-1.23%
19,CCN1CCCC(OC(=O)C(c2ccccc2)c2ccccc2)C1.Cl (stereo not drawn),-66.1%
20,COc1ccccc1OCC(O)CN1CCN(CC(=O)Nc2c(C)cccc2C)CC1 (stereo not drawn),-18.6%
21,CCN(CC)CCn1c(NCc2ccco2)nc2ccccc21.Cl,-73%
22,Cc1cc(Cl)c2oc(C(=O)N3CCN(C(=O)c4ccco4)CC3)c(C)c2c1,-53.9%

row,Structure (SMILES),"hERG current change (%, negative = inhibition) at 10uM"
1,Cc1ccccc1NC(=O)Cc1nc(-c2ccc3ccccc3c2)cs1,6.09%
2,COc1ccc2nc(C)cc(Nc3ccc(C)cc3)c2c1.Cl,-52.8%
3,CC(C)(C)C1CCC(OC(=O)C[N+]2(C)CCCCC2)CC1.[I-] (stereo not drawn),23.1%
4,O=C(CN1C(=O)NC2(CCc3ccccc32)C1=O)NCC(=O)Nc1ccc(F)cc1 (stereo not drawn),1.09%
5,CCOc1ccccc1CN1CCN(CC2CC2)CC1CCO (stereo not drawn),-2.67%
6,O=C(COC(=O)C1=COCCO1)Nc1ccc(F)c(F)c1,-1.21%
7,CCOC(=O)C1CCN(C(=S)NC2CCCC2)CC1,0.997%
8,CCOC(=O)C1CCC(CNCc2ccccc2C)CC1.Cl (stereo not drawn),-24.4%
9,CCc1ccc(CNCc2cccs2)cc1.Cl,-22.9%
10,Cc1ccc(CN2CCSCC2)c(C)c1,16.9%
11,CN(C)S(=O)(=O)N1CCN(C(=O)c2ccc3c(c2)OCO3)CC1,10%
12,Cc1ccc(S(=O)(=O)N(C)CC(=O)N2CCN(Cc3ccc4c(c3)OCO4)CC2)cc1,-66.6%
13,CCOC(=O)CN1C(=O)/C(=C/c2ccc(Cl)cc2)Oc2ccccc21,2.31%
14,CCOC(=O)c1nc(C)n(-c2cc(OC)c(Cl)cc2Cl)n1,5.95%
15,CCOC(=O)c1cc(-c2ccc(F)cc2)n(CCC(=O)NC2CCN(Cc3ccccc3)CC2)c1C,-64.2%
16,Nc1ncnc2c1ncn2C1OC(CO)C(O)C1O (stereo not drawn),35.7%
17,N#Cc1nc(-c2cccc3ccccc23)oc1NCCN1CCCCC1,-36.2%
18,Cc1ccc(SC2=C(C(=O)O)CCCC2)cc1,4.25%
19,Cc1ccc(-c2cc(C(=O)N3CCN(c4ccccc4O)CC3)c3ccccc3n2)cc1,-1.9%
20,COc1ccc(S(=O)(=O)N2CCC(NC(=O)c3ccccc3)CC2)cc1,17.8%
21,Cn1c(CCNC(=O)c2ccccc2F)nnc1SCC(=O)Nc1ccccc1F,3.44%
22,COc1ccc(OC)c(CN2CCN(Cc3cccc4ccccc34)CC2)c1.O=C(O)C(=O)O,-65.2%

row,Structure (SMILES),"hERG current change (%, negative = inhibition) at 10uM"
1,CSc1cccc(NC(=O)C2CCN(C(=O)c3ccccc3C)CC2)c1,-18.7%
2,O=C1CCCc2ccccc2N1Cc1ccc(Cl)cc1Cl,-18.2%
3,Cc1ccc(OCCn2ccnc2)c([N+](=O)[O-])c1,-4.29%
4,Cc1nnc(NC(=O)CSc2nnc(CNC(=O)C34CC5CC(CC(C5)C3)C4)n2C2CCCCC2)s1,2.98%
5,CN1CCN(c2nc(-c3ccccc3)c3cc(Cl)ccc3n2)CC1,-48.1%
6,COc1ccc(C2c3[nH]c4ccccc4c3CCN2Cc2cccn2-c2ncccn2)cc1C (stereo not drawn),-52%
7,COc1ccc2[nH]cc(C(=O)C(=O)N3CCCCC3)c2c1,5.35%
8,c1cncc(-c2nc(NCc3ccco3)c3ccccc3n2)c1,-5.1%
9,COCCCNc1nc(-c2ccncc2)nc2ccccc12,-15.5%
10,NC(=O)CC1NC(=O)c2cc([N+](=O)[O-])cc(I)c2OCCC(C(N)=O)NC(=O)[C@@H]2CCCN2C1=O (stereo partly drawn),6.79%
11,CCOC(=O)c1[nH]c2ccc(OC)cc2c1NC(=O)CCN1CCc2ccccc2C1,-59.5%
12,CN(C)/C=C1\N=C(c2ccccc2)OC1=O,3.09%
13,COc1cc(OC)c2c(C)cc(=O)oc2c1C(CCN1CCOCC1)c1ccc2c(c1)OCO2 (stereo not drawn),-68.4%
14,Cc1ccc(NC(=O)c2cc3ccccc3o2)cc1Cl,19.7%
15,Cc1cccc(OCCNc2ccc([N+](=O)[O-])cn2)c1,-21.3%
16,COc1ccccc1C/C(N)=N/OC(=O)COc1ccc(C)cc1C,17.4%
17,O=C(c1ccc(CS(=O)Cc2ccc(Cl)cc2)o1)N1CCN(c2ccccc2F)CC1 (stereo not drawn),-55.8%
18,O=C(CN1C(=O)NC(c2ccccc2)(c2ccccc2)C1=O)NC1CCS(=O)(=O)C1 (stereo not drawn),5.23%
19,O=C(CN(C(=O)CNC(=O)c1ccco1)c1ccc(Cl)c(Cl)c1)NC1CCCCC1,-27.2%
20,CCCC(=O)Nc1ccc(C)c(O)c1,4.76%
21,COCc1c(C(=O)Nc2nc(C)cs2)oc2ccccc12,-2.57%
22,O=C(CC1(O)C(=O)Nc2ccccc21)c1ccc2c(c1)OCO2 (stereo not drawn),-3.95%

row,Structure (SMILES),"hERG current change (%, negative = inhibition) at 10uM"
1,Cc1cnccc1CN(C)C(=O)CC1C(=O)NCCN1CC1CCCCC1 (stereo not drawn),-4.59%
2,CC(C)C(NS(=O)(=O)c1cccs1)C(=O)NCc1ccc2c(c1)OCO2 (stereo not drawn),-12%
3,COc1ccccc1C(=O)NCCC(=O)NC(C)c1ccc(-n2ccnc2)cc1 (stereo not drawn),-17.1%
4,O=C(NC(NC1CCS(=O)(=O)C1)C(Cl)(Cl)Cl)c1cccc(Cl)c1 (stereo not drawn),-7.37%
5,CCOC(=O)C1CCN(c2cc3c(cc2NC(=O)c2cc(OC)ccc2Br)n(C)c(=O)n3C)CC1,0.12%
6,Cc1ccccc1C(=O)Nc1ccc2nc3n(c(=O)c2c1)CCC3,-9.1%
7,NC(=O)c1ccc(Oc2cccc3cccnc23)c([N+](=O)[O-])c1,-13.4%
8,CC1(OC(=O)C2CCCC2)C(=O)C=C2C=C(c3ccsc3)N(C3CCCCC3)C=C2C1=O (stereo not drawn),-15.8%
9,CCOC(=O)N1CCN(C(=O)COC(=O)C2CCN(S(=O)(=O)c3c(Cl)cccc3Cl)CC2)CC1,-38.1%
10,COc1ccccc1CNC(=O)C1CCN(C(=O)NC2CCCCC2)CC1,10.6%
11,CC(C)Oc1ccc(C2CC(=O)N(c3ccccc3)C2=O)cc1 (stereo not drawn),6.47%
12,CCN(c1ccccc1)S(=O)(=O)c1ccc(Cl)c(NC(=O)COC(=O)c2ccc[nH]c2=O)c1,3.13%
13,CCOc1ccc(C(=O)NCCCN(CC)CC)cc1,-51.8%
14,O=C(COc1ccc(F)cc1)Nc1cc(S(=O)(=O)N2CCCCC2)ccc1N1CCCCC1,9.98%
15,CCN(CC(=O)Nc1cc(Cl)ccc1C)C(=O)CN1C(=O)NC2(CCCC2)C1=O,8.3%
16,Cn1c(C(=O)N2CCN(c3nc4ccccc4s3)CC2)cc2sccc21,-8.35%
17,Cc1ccc(NC(=O)Cc2n[nH]c(=O)c3ccccc23)cc1S(=O)(=O)N1CCCCCC1,-51.5%
18,c1ccc2sc(-c3ccc4c(c3)OCO4)nc2c1,-3.16%
19,CC1(C)CC(=O)c2cc(OCC(=O)NCCN3CCCc4ccccc43)ccc2O1,-47.5%
20,CC(=O)c1ccc(C(=O)NC2CCCN(Cc3ccc(Cl)cc3)C2)s1 (stereo not drawn),-66.4%
21,C=C1CCN(c2ccc(C(=O)NCc3ccc(OC)cc3)cc2[N+](=O)[O-])CC1,-7.55%

# Source: PMC4336329 (PLoS ONE, 2015)
